In PubChem BioAssay:
Activity calls are given as the source filed them.

Legend:
[1] = E. coli DRC41 culture turbidity changes, primary screen, E. coli filamentation inducer project, strain DRC41, OD650, 48 h (AID 1152);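 note: E. coli MC1000 strain DRC41 lacking acrAB efflux pump and sulA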; conditions: E. coli DRC41 (acrAB sulA), higher = more signal, called active from +8 up or from −8 down
[2] = small-molecule binders of probe aLefty1, primary screen, biochemical, small-molecule microarray, 635/667 nm fluorescence (AID 1153); conditions: higher = more signal;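 note: score merges spot fluorescence with signal-to-noise ratio from the scanned slide images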
[3] = PSAC antagonists in infected red cells, primary screen, cell-based, P. falciparum Indochina, OD700, 1 h (AID 1154); conditions: P. falciparum Indochina infected RBC osmotic lysis, higher = more signal, called active from +8 up or from −8 down
[4] = PSAC antagonists in infected red cells, primary screen, cell-based, P. falciparum Indochina, OD700, 2 h (AID 1155);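 note: lysis reports solute entry through the parasite surface anion channel PSAC; channel blockers reduce lysis of infected cells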; conditions: P. falciparum Indochina infected erythrocytes, osmotic lysis OD700; higher = more signal, called active from +8 up or from −8 down
[5] = osmotic lysis modulators in infected erythrocytes, primary screen, PSAC antagonist project, cell-based, P. falciparum Indochina, OD700, 3 h (AID 1156); conditions: higher = more signal, called active from +8 up or from −8 down
[6] = PSAC antagonists in infected red cells, primary screen, cell-based, P. falciparum Indochina, OD700, 18 h (AID 1157); conditions: P. falciparum Indochina infected erythrocytes, osmotic lysis OD700, 18 h; higher = more signal, called active from +8 up or from −8 down
[7] = modulators of S6 phosphorylation in cells, primary screen, cell-based, A549, cytoblot, luminescence, serum-stimulated (AID 1158); conditions: A549 phospho-S6 cytoblot, 5 h, higher = more signal;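 note: serum-stimulated A549 lung adenocarcinoma cells; signal is phosphorylated S6 detected by cytoblot immunostaining with HRP secondary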
[8] = molecular target: NADPH oxidase 2 (Homo sapiens) (UniProt P04839); test: NOX2-dependent H2O2 signal modulators, primary screen, NOX inhibitor project, cell-based, HEK293-NOX2, PMA-stimulated, Amplex Red fluorescence (AID 1159); conditions: 45 min, higher = more signal, called active from +8 up or from −8 down; note: test concentration not given here
[9] = molecular target: NADPH oxidase 4 (Homo sapiens) (UniProt Q9NPH5); test: NOX4-dependent H2O2 signal modulators, primary screen, NOX inhibitor project, cell-based, HEK293-NOX4, tetracycline-induced, Amplex Red fluorescence (AID 1160); conditions: 45 min, higher = more signal, called active from +8 up or from −8 down
[10] = molecular target: NADPH oxidase 5 (Homo sapiens) (UniProt Q96PH1); test: NOX5-dependent H2O2 signal modulators, primary screen, NOX inhibitor project, cell-based, HEK293-NOX5, Amplex Red fluorescence (AID 1161); conditions: HEK293-NOX5, ionomycin, 45 min, higher = more signal
Chain of NADPH oxidase 5 (Homo sapiens) (Q96PH1 whole entry, looked up): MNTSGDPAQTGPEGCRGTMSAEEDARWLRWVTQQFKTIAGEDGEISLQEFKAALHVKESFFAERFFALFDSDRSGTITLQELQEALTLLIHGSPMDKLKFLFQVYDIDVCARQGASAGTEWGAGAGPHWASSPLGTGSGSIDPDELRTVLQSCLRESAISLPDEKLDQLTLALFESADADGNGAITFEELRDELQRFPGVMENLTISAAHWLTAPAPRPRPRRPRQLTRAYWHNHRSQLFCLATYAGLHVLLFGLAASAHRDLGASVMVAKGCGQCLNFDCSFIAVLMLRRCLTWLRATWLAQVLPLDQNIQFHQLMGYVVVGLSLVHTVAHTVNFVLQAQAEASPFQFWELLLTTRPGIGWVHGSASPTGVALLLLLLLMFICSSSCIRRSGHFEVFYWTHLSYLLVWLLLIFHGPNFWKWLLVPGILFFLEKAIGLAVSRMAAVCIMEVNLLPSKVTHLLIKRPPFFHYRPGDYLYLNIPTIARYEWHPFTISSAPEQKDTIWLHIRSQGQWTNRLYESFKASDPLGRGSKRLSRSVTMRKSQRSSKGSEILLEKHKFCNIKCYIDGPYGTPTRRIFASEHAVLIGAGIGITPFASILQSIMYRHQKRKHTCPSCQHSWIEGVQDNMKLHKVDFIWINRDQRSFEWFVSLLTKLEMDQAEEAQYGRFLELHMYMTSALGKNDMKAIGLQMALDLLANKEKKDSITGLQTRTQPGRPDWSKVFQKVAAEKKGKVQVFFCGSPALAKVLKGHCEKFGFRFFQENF

Chain of NADPH oxidase 4 (Homo sapiens) (Q9NPH5 whole entry, looked up): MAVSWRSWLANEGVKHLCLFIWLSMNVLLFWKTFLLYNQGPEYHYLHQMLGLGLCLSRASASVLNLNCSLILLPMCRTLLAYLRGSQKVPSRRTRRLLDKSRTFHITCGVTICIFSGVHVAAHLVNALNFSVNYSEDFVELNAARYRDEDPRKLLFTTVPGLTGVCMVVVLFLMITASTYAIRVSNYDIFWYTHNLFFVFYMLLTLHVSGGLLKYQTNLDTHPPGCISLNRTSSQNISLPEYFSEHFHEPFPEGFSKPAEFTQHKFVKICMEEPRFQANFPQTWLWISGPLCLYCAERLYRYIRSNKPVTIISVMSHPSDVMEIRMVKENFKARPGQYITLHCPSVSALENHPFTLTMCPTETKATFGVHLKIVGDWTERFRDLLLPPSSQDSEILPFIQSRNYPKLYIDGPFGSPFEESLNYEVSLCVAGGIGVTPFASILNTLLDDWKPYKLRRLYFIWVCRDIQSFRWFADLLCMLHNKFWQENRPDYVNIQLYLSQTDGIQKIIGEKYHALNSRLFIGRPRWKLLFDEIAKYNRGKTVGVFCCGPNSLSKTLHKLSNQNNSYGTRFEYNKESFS
Chain of NADPH oxidase 2 (Homo sapiens) (P04839 whole entry, looked up): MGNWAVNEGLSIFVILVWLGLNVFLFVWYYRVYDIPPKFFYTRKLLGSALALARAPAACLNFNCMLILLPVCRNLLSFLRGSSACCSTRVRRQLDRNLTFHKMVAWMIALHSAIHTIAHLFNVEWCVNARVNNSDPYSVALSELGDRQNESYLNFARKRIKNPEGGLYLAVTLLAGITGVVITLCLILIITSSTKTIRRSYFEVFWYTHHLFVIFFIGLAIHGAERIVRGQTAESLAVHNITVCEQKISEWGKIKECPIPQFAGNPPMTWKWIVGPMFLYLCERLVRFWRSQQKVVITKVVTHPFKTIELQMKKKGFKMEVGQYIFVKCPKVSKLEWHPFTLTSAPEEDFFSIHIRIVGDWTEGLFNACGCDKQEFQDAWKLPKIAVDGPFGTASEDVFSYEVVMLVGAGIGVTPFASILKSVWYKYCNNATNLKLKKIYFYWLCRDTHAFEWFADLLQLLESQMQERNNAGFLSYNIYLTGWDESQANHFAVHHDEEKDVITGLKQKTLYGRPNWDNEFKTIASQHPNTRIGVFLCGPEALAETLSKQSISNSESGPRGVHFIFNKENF

CCCNC(=O)[C@@]1(Sc2ccc(C)cc2)CC(=O)N(Cc2ccccc2Cl)[C@@H]1c1ccc(CO)cc1
z-score [1]: 2.06 (inactive)
composite z-score [2]: 0.369
z-score [3]: 3.09 (inactive)
z-score [4]: -0.114 (inactive)
z-score [5]: -1.35 (inactive)
z-score [6]: -0.772 (inactive)
z-score [7]: 3.71
z-score [8]: -0.773 (inactive)
z-score [9]: -0.99 (inactive)
z-score [10]: -0.176

NC(=O)NCC#Cc1ccc2c(c1)[C@]1(C(=O)N2)[C@H](C(=O)N2CCCCCCC2)[C@H]2C(=O)O[C@H](c3ccccc3)[C@H](c3ccccc3)N2[C@@H]1c1ccccc1OCCO
z-score [1]: 1.43 (inactive)
composite z-score [2]: 2.79
z-score [3]: 0.833 (inactive)
z-score [4]: 0.483 (inactive)
z-score [5]: 1.8 (inactive)
z-score [6]: 0.148 (inactive)
z-score [7]: 0.421
z-score [8]: 2 (inactive)
z-score [9]: 1.36 (inactive)
z-score [10]: 0.881

O=C/C=C/c1ccccc1Cl
z-score [1]: 2.11 (inactive)
composite z-score [2]: -0.191
z-score [3]: 0.159 (inactive)
z-score [4]: 0.282 (inactive)
z-score [5]: -2.03 (inactive)
z-score [6]: 0.206 (inactive)
z-score [7]: 1.11
z-score [8]: -0.129 (inactive)
z-score [9]: -0.729 (inactive)
z-score [10]: 1.38

C=C(CCCC)C(=O)CC[C@@H](OC(C)=O)c1ccccc1OCCO
z-score [1]: 0.377 (inactive)
composite z-score [2]: -0.145
z-score [3]: 4.13 (inactive)
z-score [4]: 0.663 (inactive)
z-score [5]: -0.566 (inactive)
z-score [6]: 0.7 (inactive)
z-score [7]: -0.0442
z-score [8]: 0.356 (inactive)
z-score [9]: -0.852 (inactive)
z-score [10]: -1.68

CCC1=C2CN(Cc3ccccc3Br)[C@@H]([C@@H](O)Cc3ccccc3)C2C=CCC1 (stereo not given in full)
z-score [1]: 0.625 (inactive)
composite z-score [2]: -0.101
z-score [3]: 4.02 (inactive)
z-score [4]: -0.96 (inactive)
z-score [5]: -0.115 (inactive)
z-score [6]: -1.8 (inactive)
z-score [7]: 1.56
z-score [8]: -0.306 (inactive)
z-score [9]: -4.86 (inactive)
z-score [10]: -4.65

CN(C)CCCC[C@@H]1NC(=O)[C@@H]2C[C@H](C(=O)O)[C@H](c3ccc(O)cc3)N2C1=O
z-score [1]: 2.66 (inactive)
composite z-score [2]: 0.616
z-score [3]: 0.847 (inactive)
z-score [4]: -1.57 (inactive)
z-score [5]: -3.19 (inactive)
z-score [6]: -1.98 (inactive)
z-score [7]: 1.03
z-score [8]: -2.71 (inactive)
z-score [9]: -3.88 (inactive)
z-score [10]: -2.48

N#Cc1ccc(NN2C(C(O)CCc3ccccc3)C=CC3C(=O)N(c4ccccc4)C(=O)C32)cc1 (stereo not given)
z-score [1]: -0.487 (inactive)
composite z-score [2]: 0.272
z-score [3]: 11.9 (active)
z-score [4]: 1.44 (inactive)
z-score [5]: 0.712 (inactive)
z-score [6]: -0.864 (inactive)
z-score [7]: 0.843
z-score [8]: -2.47 (inactive)
z-score [9]: -3.59 (inactive)
z-score [10]: -1.41

C=CC[C@@]1(C(=O)NCC(O)CO)N=C(c2ccc(OCCCO)cc2)O[C@@H]1c1ccccc1CN=[N+]=[N-] (stereo not given in full)
z-score [1]: 1.39 (inactive)
composite z-score [2]: 0.129
z-score [3]: 24.9 (active)
z-score [4]: 9.51 (active)
z-score [5]: 1.99 (inactive)
z-score [6]: 1.25 (inactive)
z-score [7]: 0.281
z-score [8]: -0.424 (inactive)
z-score [9]: 0.495 (inactive)
z-score [10]: -0.927

C=CCN1C(=O)[C@@]2(O[C@@H](CCn3cc([C@H](O)c4ccccc4)nn3)[C@H]([Si](C)(C)c3ccc(OC)cc3)[C@H]2C)c2cc(N3CCOC3=O)ccc21
z-score [1]: 1.77 (inactive)
composite z-score [2]: -0.139
z-score [3]: 6.55 (inactive)
z-score [4]: 0.569 (inactive)
z-score [5]: -0.0434 (inactive)
z-score [6]: -0.233 (inactive)
z-score [7]: 1.67
z-score [8]: -0.379 (inactive)
z-score [9]: 1.18 (inactive)
z-score [10]: -1.67

CO[C@H]1COC(=O)[C@@H](Cc2ccccc2)NC(=O)[C@@H](C)COC(=O)CC=C[C@@H]1C
z-score [1]: 0.428 (inactive)
composite z-score [2]: -0.0573
z-score [3]: -0.224 (inactive)
z-score [4]: -0.204 (inactive)
z-score [5]: -0.234 (inactive)
z-score [6]: -0.481 (inactive)
z-score [7]: -0.003
z-score [8]: -0.246 (inactive)
z-score [9]: 0.937 (inactive)
z-score [10]: 0.264

CO[C@H]1COC(=O)[C@@H](C)COC(=O)[C@H](Cc2ccccc2)NC(=O)CC=C[C@H]1C
z-score [1]: -0.507 (inactive)
composite z-score [2]: -0.363
z-score [3]: -0.318 (inactive)
z-score [4]: -1.31 (inactive)
z-score [5]: -0.116 (inactive)
z-score [6]: -2.15 (inactive)
z-score [7]: 0.627
z-score [8]: 0.714 (inactive)
z-score [9]: 0.791 (inactive)
z-score [10]: 0.299

Cc1ccc(N2C(=O)c3ccccc3[C@](C)(C(=O)O)[C@@H]2c2ccc(CO)cc2)nc1
z-score [1]: 1.47 (inactive)
composite z-score [2]: -0.147
z-score [3]: 0.703 (inactive)
z-score [4]: -0.228 (inactive)
z-score [5]: -0.0241 (inactive)
z-score [6]: -0.211 (inactive)
z-score [7]: 0.283
z-score [8]: 0.775 (inactive)
z-score [9]: -0.975 (inactive)
z-score [10]: -0.457
